Only some compounds are listed: those with a hit (about 5.7% of all), similar ones and a draw of the others.
DAX1 inh-1: blocks DAX1 repression of SF-1 activated StAR promoter. AID 652010. inhibition, % at 6.8 µM. 1.1% of 370,000 active. HEK293T StAR-luciferase reporter, SF-1/DAX-1 repression relief;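 active means inhibition above the mean over all tested compounds plus 3 SD, cut at about 3.6% in these data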;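 further: higher inhibition means more luminescence from relief of DAX-1 repression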
hcDAF12 agonist: activates DAF-12 receptor from parasite H. contortus; activation, % at 6.8 µM; HEK293 hcDAF-12 lit1-tk-luc reporter, luminescence; 0% DMSO, 100% Δ7-dafachronic acid; 1.4% of 370,000 active;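 active means activation above the mean of all tested compounds plus 3 SD, cut at about 5.5% in these data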
AHR activator: activators of human aryl hydrocarbon receptor. P35869. AHR-responsive luciferase reporter cells, luminescence. activation, % at 5 µM. 2.5% of 320,000 active; in the data active means activation above about 47%
ssDAF12 agonist: S. stercoralis DAF-12 activation, primary screen; HEK293 ssDAF-12/GRIP1 lit1-tk-luc reporter, luminescence; % of 3 µM dafachronic acid response; activation, % at 6.8 µM; 1% of 370,000 active; AID 652126;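 active means activation above the mean over all tested compounds plus 3 SD, cut at about 0.9% in these data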
DAX1 inh-2: inhibits human nuclear receptor DAX1 | AID 504766 | P51843 | 0.99% of 340,000 active | HEK293 Gal4-DAX1 luciferase reporter, luminescence | inhibition, % at 6.75 µM;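 active means inhibition above the mean over all tested compounds plus 3 SD, cut at about 4.2% in these data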;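 further: inhibition shows as a rise in luminescence from relieved DAX1 repression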
Target sequence (P51843 207-470 limits assumed): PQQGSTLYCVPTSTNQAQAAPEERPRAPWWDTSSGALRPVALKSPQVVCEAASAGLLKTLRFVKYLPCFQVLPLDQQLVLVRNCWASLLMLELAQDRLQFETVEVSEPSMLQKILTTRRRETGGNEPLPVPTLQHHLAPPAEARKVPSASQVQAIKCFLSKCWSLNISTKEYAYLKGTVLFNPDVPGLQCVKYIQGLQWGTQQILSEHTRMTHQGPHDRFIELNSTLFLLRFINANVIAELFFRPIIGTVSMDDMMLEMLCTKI
hgDAF12 agonist: activates the H. glycines DAF-12 receptor ligand-binding domain; HEK293 GAL4-hgDAF12 UAS-luciferase reporter, agonist luminescence; normalized to butyrate control; AID 687014; activation, % at 6.8 µM; 1.8% of 370,000 active;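 active means activation above a cutoff set at the mean of all screened compounds plus 3 SD, cut at about 10% in these data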
DAX1 conf: NR0B1 (human) inhibition, confirmation | AID 652134 | shares compounds with DAX1 inh-1 | inhibition, % at 6.8 µM | 87% of 2,400 active | HEK293T StAR-promoter luciferase reporter, SF-1/DAX-1 repression;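 active means inhibition above the average of every tested compound plus 3 SD, cut at about 3.8% in these data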;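 further: active compounds raise luminescence by relieving repression of the StAR reporter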
Target sequence (P51843 whole entry, looked up): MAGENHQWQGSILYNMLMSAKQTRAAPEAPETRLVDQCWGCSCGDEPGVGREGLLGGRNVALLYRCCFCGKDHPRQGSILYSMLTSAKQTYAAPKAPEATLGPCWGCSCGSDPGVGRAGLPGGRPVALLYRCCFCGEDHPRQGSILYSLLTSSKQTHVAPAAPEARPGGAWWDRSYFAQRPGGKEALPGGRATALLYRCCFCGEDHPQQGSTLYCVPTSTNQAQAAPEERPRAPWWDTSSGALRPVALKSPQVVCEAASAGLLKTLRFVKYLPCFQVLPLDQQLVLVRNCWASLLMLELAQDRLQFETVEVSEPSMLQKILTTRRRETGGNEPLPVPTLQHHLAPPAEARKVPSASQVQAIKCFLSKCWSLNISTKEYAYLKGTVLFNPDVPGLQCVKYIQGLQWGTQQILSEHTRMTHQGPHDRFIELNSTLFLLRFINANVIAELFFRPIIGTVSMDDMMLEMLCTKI
SF1 mutant ctr: nonselective inhibitor or artifact in SF-1 mutant DAX1 counter-screen; shares compounds with DAX1 inh-1; HEK293 StAR-luciferase, SF-1 AF2 mutant, luminescence; inhibition, % at 6.8 µM; 78% of 2,400 active; AID 652136;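 active means inhibition above the mean of all tested compounds plus 3 SD, cut at about 3% in these data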
Numbers stand for hits; 0 = inactive; - = no result shown.

SMILES | DAX1 inh-1 | hcDAF12 agonist | AHR activator | ssDAF12 agonist | DAX1 inh-2 | hgDAF12 agonist | DAX1 conf | SF1 mutant ctr
O=C(Nn1cnnc1)c1ccncc1 | 0 | 0 | 0 | 0 | 0 | 0 | - | -
CC1CCC(NC(=O)c2cc3ccccc3cc2O)CC1 (stereo not drawn) | 8.0 | 0 | 0 | 0 | 0 | 0 | 10 | 6.7
COc1cccc(-n2cnnc2SC(C)C(=O)NC2CCCC2)c1 (stereo not drawn) | 0 | 0 | 0 | 0 | 0 | 0 | - | -
Cc1cccc(NC(=O)c2ccc3c(=O)n4c(nc3c2)CCCCC4)n1 | 7.0 | 0 | 0 | 0 | 0 | 0 | 6.2 | 0
O=C(c1ccc(C(=O)N2CCCc3ccccc32)s1)N1CCCc2ccccc21 | 0 | 0 | 0 | 0 | 0 | 0 | - | -
COc1ccc(-c2cc(NC=O)c3ncc(-c4ccc(OC)c(OC)c4)n3c2)c(OC)c1 | 6.5 | 0 | - | 0 | - | 0 | 12 | 0
CCCCc1ccc(NC(=O)c2cnccn2)cc1 | 8.9 | 0 | 0 | 0 | 0 | 12 | 11 | 7.5
CCCn1cnc2cc(NCc3ccccn3)ccc21 | 5.0 | 0 | 0 | 0 | 0 | 0 | 3.8 | 0
N#C/C(C(=O)Oc1ccccc1)=C1/Nc2ccccc2-c2ccccc21 | 0 | 0 | - | 0 | 0 | 0 | - | -
O=C(/C=C/c1ccc(S(=O)(=O)N2CCOCC2)cc1)NCc1ccccc1F | 5.0 | 0 | 0 | 0 | 0 | 0 | 0 | 0
CN(C)c1ccc(C=C2C=Cc3ccccc32)cc1 | 4.8 | 6.2 | - | 0 | 0 | 13 | 15 | 8.0
Cc1cnc(NC(=O)CCCNC(=O)c2ccc(Cl)cc2)s1 | 5.5 | 0 | 0 | 0 | 0 | 0 | 0 | 3.2
CC1CCC(NC(=O)c2cc(Cl)nc3ccccc23)CC1 (stereo not drawn) | 4.6 | 0 | 0 | 0 | 0 | 0 | 6.0 | 4.3
O=C(NCCc1ccccn1)c1ccc(OC2CCN(CCc3ccccc3)CC2)cc1 | 5.8 | 0 | - | 0 | 0 | 12 | 9.1 | 4.1
CC(=O)NCCCC(=O)NN1C(=S)N(Cc2ccccc2)C(=O)C1CC(=O)Nc1cccc(C)c1 (stereo not drawn) | 0 | 0 | 0 | 0 | 0 | 0 | - | -
FC(F)(F)c1cnc(-c2cnc3c(-c4ccc(Cl)cc4)cnn3c2)c(Cl)c1 | 0 | 0 | 0 | 0 | 0 | 0 | - | -
O=C(Cc1ccccn1)c1ccc(Cl)cc1 | 0 | 0 | 0 | 0 | 0 | 0 | - | -
Cc1ccc(NC(=O)CCCNC(=O)c2ccc(Cl)cc2)c(O)c1 | 5.3 | 6.4 | 60 | 0 | 0 | 0 | 4.1 | 3.7
O=C(CSc1c[nH]c2ccccc12)NCc1ccc2c(c1)OCO2 | 0 | 0 | 0 | 0 | 0 | 0 | - | -
COc1ccc(S(=O)(=O)N2CCN(C(=O)c3cc(-c4ccc(C)cc4)n[nH]3)CC2)cc1 | 0 | 0 | 0 | 0 | 0 | 0 | - | -
O=C(CC1SC(N2CCCCC2)=NC1=O)Nc1cccc(C(=O)Nc2ncccc2O)c1 (stereo not drawn) | 7.9 | 0 | 0 | 0 | 0 | 11 | 9.7 | 9.1
CN(C)c1ccc(-c2sc(Nc3ccccc3)n[n+]2-c2ccc(F)cc2)cc1 | 0 | 0 | 0 | 0 | 0 | 0 | - | -
[O-][n+]1c2c(nc3c1-c1ccccc1C3O)CCCC2 (stereo not drawn) | - | - | 0 | - | - | - | - | -
Cc1cccc(-c2cc3nc4c(c(NCc5ccco5)n3n2)CCCC4)c1 | 5.0 | 0 | 0 | 0 | 0 | 12 | 5.4 | 3.1
COC(=O)N/N=C/c1ccc(-c2cccc(Cl)c2)o1 | 0 | 0 | 0 | 0 | 0 | 0 | - | -
SMILES | DAX1 inh-1 | hcDAF12 agonist | AHR activator | ssDAF12 agonist | DAX1 inh-2 | hgDAF12 agonist | DAX1 conf | SF1 mutant ctr
COc1cccc(CN(C)C(=O)CSc2nc3ccccc3[nH]2)c1OC | 0 | 0 | 0 | 0 | 0 | 0 | - | -
CC(=O)Nc1ccc(NC(=O)c2ccc([N+](=O)[O-])cc2Cl)cc1 | 0 | 0 | 0 | 0 | 0 | 0 | - | -
Nc1ccc(C(=O)Nc2nccs2)cc1 | 4.8 | 0 | 0 | 0 | 0 | 0 | 5.1 | 4.7
COC(=O)c1ccc2nc(-c3cccc(N)c3)cn2c1 | 5.6 | 0 | 0 | 0 | 0 | 0 | 5.3 | 0
CCCCC[C@@H](C)N1C[C@H](COCc2ccccc2)Oc2cc(N3CCC[C@@H]3COC)ccc2S1(=O)=O | 5.1 | 0 | - | 0 | - | 0 | 5.7 | 4.3
CCCN1CCCCC(NC(=O)c2ccc(-c3ccccc3)cc2)C1=O (stereo not drawn) | 0 | 0 | - | 0 | - | 0 | - | -
Cn1ncc2c(Nc3cccc(Cl)c3)nc(Nc3cccc(Cl)c3)nc21 | 0 | 0 | 0 | 0 | 0 | 0 | - | -
C=CC(C)N1C(=O)S/C(=C\c2ccc(N3CCOCC3)cc2C)C1=O (stereo not drawn) | 0 | 0 | 0 | 0 | 0 | 0 | - | -
Cc1ccc(C)c(OCc2cc(C(=O)N3CCN(c4ccccc4)CC3)no2)c1 | 6.3 | 0 | 0 | 0 | 0 | 0 | 5.3 | 4.8
Cn1ccc2c(-c3ccc(C(N)=O)cc3)cc3c(c21)C1CCC3O1 (stereo not drawn) | 4.6 | 0 | - | 0 | - | 0 | 0 | 0
Cc1ccc(NC(=O)c2ccc3snnc3c2)cc1C | 6.5 | 0 | 0 | 0 | 0 | 0 | 9.4 | 0
Cc1ccc(NC(=O)CN2C(=O)N/C(=C\c3ccco3)C2=O)cc1 | 0 | 0 | 0 | 0 | 0 | 0 | - | -
O=C(CCNC(=O)N1CC(=O)Nc2ccccc21)NCc1ccc(F)cc1 | 6.0 | 0 | 0 | 0 | 0 | 0 | 5.3 | 3.3
CNc1nc(NC)c2cn[nH]c2n1 | 0 | 0 | - | 0 | 0 | 0 | - | -
O=C(Nc1ccc2nc3n(c(=O)c2c1)CCCC3)c1ccccc1F | 0 | 0 | 0 | 0 | 0 | 0 | - | -
CC(C)c1nnc(NC(=O)c2ccc3ccccc3c2)s1 | 12 | 5.7 | 0 | 0 | 0 | 13 | 13 | 8.1
C=C(c1ccc2nc(NC(=O)OC)[nH]c2c1)c1cccs1 | 7.7 | 0 | - | 0 | 0 | 0 | 37 | 0
C/C(=N\O)C(C)(C)Nc1ccccc1F | 0 | 0 | 0 | 0 | 0 | 0 | - | -
COc1cc2nn(-c3ccccc3N)nc2cc1OC | 4.7 | 0 | - | 0 | 0 | 11 | 6.7 | 4.8
CCc1c(-c2ccccc2Br)ncn1CCc1ccccc1OC | 0 | 0 | - | 0 | - | 0 | - | -
CCc1ccc(Nc2nnc(SCC(=O)NC(=O)c3cccn3C)s2)cc1 | 0 | 0 | 0 | 0 | 0 | 0 | - | -
Cn1cnc([N+](=O)[O-])c1N=C(N)N | 0 | 0 | 0 | 0 | 0 | 0 | - | -
Cc1nnc(SCC(=O)Nc2ccc([N+](=O)[O-])cc2)n1CC1CCCO1 (stereo not drawn) | 0 | 0 | 0 | 0 | 0 | 0 | - | -
CCN(CC)CCn1c(NC(=O)c2ccc(C(F)(F)F)cc2)nc2ccccc21 | 0 | 0 | 0 | 0 | 0 | 0 | - | -

Assay outcomes as filed in PubChem.
